Reference: PubChem BioAssay (NCI)
This is part of a sample that, as a whole, favours compounds with a hit. Of some 79,000 tested, about 15% had one in any assay. A number with no mark means an inactive call. Activity calls are given as the source filed them. Rule as the data show it: active = growth inhibition above about 70%; inactive = the rest.

test: NCI Yeast Anticancer Drug Screen. Data for the bub3 strain (AID 167); settings: S. cerevisiae bub3 mutant strain, at 100.0 µM, stronger effect = higher value
How it was run: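 Screening used yeast with an engineered genetic alteration affecting cell cycle control. Compound-exposed cultures were compared with vehicle cultures, and reduced growth was taken as inhibition.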

Row | Structure (SMILES) | growth inhibition
1 | S=C(S)NN1CCOCC1 | 8%
2 | COc1cc2c3c(cccc3c1)C(=O)N(CCN(C)C)C2=O | -4%
3 | COC(=O)C1=C(C)NC(C)=C(C(=O)OCCCN2CCC(c3ccccc3)(c3ccccc3)CC2)C1c1cccc([N+](=O)[O-])c1 (centres undefined) | 90% (active)
4 | c1ccc2c(c1)Oc1cccc3cccc-2c13 | 36%
5 | CN(C)CCOc1ccc2c(c1)C/C(=C/c1ncc([N+](=O)[O-])n1C)C2=O | 59%
6 | Cc1ccc(CCC2=CCCc3c2ccc2ccccc32)cc1 | 15%
7 | CNC(=O)OCc1c(COC(=O)NC)c(-c2ccc(Cl)c(Cl)c2)n2c1CCC2 | 97% (active)
8 | Clc1ccccc1C1OC1c1ccccc1Cl (centres undefined) | -6%
9 | O=[N+]([O-])c1cc(CCl)ccc1CCl | 97% (active)
10 | O=C1C=CC(=O)c2c(O)c(Nc3ccc(OC(F)(F)F)cc3)c(Cl)c(O)c21 | 91% (active)
11 | S=c1[nH]nc(Nc2ccc(Cl)cc2)s1 | 9%
12 | Cn1ccnc1Oc1ccc(Cl)cc1 | 97% (active)
13 | BrCc1cccc2ccc3cccc(CBr)c3c12 | -6%
14 | O=C1c2ccccc2-c2nc3ccccc3nc21 | 66%
15 | CCCCCCCCCCCCCCCCCCNC | 94% (active)
16 | Oc1ccc(NCn2c(=S)sc3ccccc32)cc1 | 98% (active)
17 | O=C1C2CC[C@@H]3C(=O)C(Cl)(Cl)[C@@H]3CCC2C1(Cl)Cl (some centres undefined) | 11%
18 | CC[n+]1ccc2c(C)c3[nH]c4ccc(O)cc4c3c(C)c2c1 | 15%
19 | Cc1ccc(-n2cc(-c3ccc(Cl)cc3)c(C#N)c2N)cc1 | 8%
